# ± gives the uncertainty stated by the source. In all, about 9,900 compounds were measured (“viability index relative to DMSO control”: median about 1, lowest 2% from about 0.85 on). The list comes from a sample in which the lowest values are over-represented; it also holds similar structures and randomly drawn compounds.
# Tested on: Plasmodium falciparum NF54 stage V gametocytes
# Assay: viability index relative to DMSO control (fraction); higher = less gametocyte killing
# Details: 2.5 µM, incubation time: 72 h
# Summary of the method: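 In 1,536-well plates, 10 µl of serum-free medium holding P. falciparum NF54 stage V gametocytes (0.75% gametocytemia, 1.25% hematocrit) received compound at 2.5 µM for 72 hr at 37°C in low oxygen. After one to two hours with 3 µl of 2.5 µM MitoTracker Red CMXRos containing 0.13% saponin, red particles of 20–70 µm2 were counted in a single field per well. Viability index is reported as the particle count over the plate mean of wells treated with solvent only.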
# [1] = library set: Broad Institute DOS
# [2] = library set: Broad Institute Blood Stage
Structure (SMILES),viability index [1],viability index [2]
COc1ccccc1-c1ccc2c(c1)[C@H]1[C@H](CCN1Cc1ccccc1F)[C@@H](CO)N2,1.02 ± 0.035,
COc1ccc2c3c([C@@H](CO)N(C[C@]33CN(C3)C(=O)c3cccc(F)c3)C(=O)c3cccc(F)c3)n(C)c2c1,0.848 ± 0.02,
Cc1ccccc1S(=O)(=O)N1C[C@@H]2N[C@H](C1)[C@@H]2c1ccc(-c2cccc(C#N)c2)cc1,0.903 ± 0.018,
C[C@@H]1CN([C@H](C)CO)C(=O)c2ccccc2-c2ccccc2CO[C@@H]1CN(C)Cc1cccc2c1OCCCO2,0.941 ± 0.019,
CO[C@@H]1CC[C@H]2CCN(C)C(=O)[C@H](C)CN(C)C(=O)c3cc(C#N)ccc3OC[C@@H]1O2,0.973 ± 0.056,
CC(C)C#Cc1ccc([C@H]2[C@H]3CN(C(=O)Cc4ccccc4)CC(=O)N3[C@H]2CO)cc1,1.045 ± 0.0096,
N#C[C@H]1[C@@H](c2ccccc2C2=CCCC2)[C@H](CO)N1C(=O)Cc1ccncc1,1.07 ± 0.13,
C[C@H](CO)N1C[C@H](C)[C@H](CN(C)S(=O)(=O)c2ccc(C#N)cc2)OCc2ccccc2-c2c(n(C)c3ccccc23)C1=O,,1.01 ± 0.03
C[C@H](CO)N1C[C@H](C)[C@@H](CN(C)C(=O)Nc2ccccc2F)Oc2cc(Br)ccc2S1(=O)=O,1.01 ± 0.02,
COCc1cn(CC[C@@H]2CC[C@H](NC(=O)Nc3c(C)noc3C)[C@@H](CO)O2)nn1,1.07 ± 0.097,
C[C@H](CO)N1C[C@H](C)[C@@H](CN(C)S(=O)(=O)c2ccc(Cl)cc2)OCCCC[C@H](C)Oc2ccc(NC(=O)Nc3ccc(C(F)(F)F)cc3)cc2C1=O,1.1 ± 0.11,
O=C(c1cnccn1)N1CC(=O)N2[C@@H](CO)[C@@H](c3ccc(-c4cccc(F)c4)cc3)[C@@H]2C1,1.02 ± 0.058,
O=C(C[C@H]1CC[C@H](NC(=O)C2CC2)[C@@H](CO)O1)Nc1ccccc1,0.981 ± 0.031,
Cc1ccc(-c2ccccc2[C@H]2[C@@H](C#N)N(c3ncc(-c4ccccc4)s3)[C@H]2CO)cc1,0.985 ± 0.14,
O=C(C[C@@H]1C[C@H]2c3cc(NS(=O)(=O)c4ccccc4)ccc3O[C@H]2[C@@H](CO)O1)N1CCOCC1,1.05 ± 0.026,
COc1ccccc1NC(=O)N1C[C@@H]2N[C@H](C1)[C@H]2c1ccc(/C=C/c2ccccc2)cc1,0.976 ± 0.048,
CC(C)[C@H]1C(=O)N[C@H](c2cccc(Cl)c2)C/C=C/C[C@H](C)Oc2ccccc2C(=O)N1C.CC(C)[C@H]1C(=O)N[C@H](c2cccc(Cl)c2)C/C=C\C[C@H](C)Oc2ccccc2C(=O)N1C,0.9865 ± 0.0032,
C/C=C/c1ccc2c(c1)O[C@H](CN(C)C(=O)Nc1ccc(OC)cc1)[C@H](C)CN([C@H](C)CO)S2(=O)=O,1.056 ± 0.0059,
C[C@H]1CCCCO[C@H](CN(C)C(=O)Nc2ccc(C(F)(F)F)cc2)[C@@H](C)CN([C@@H](C)CO)C(=O)c2cc(NS(=O)(=O)c3cn(C)cn3)ccc2O1,1.01 ± 0.013,

Structure (SMILES),viability index [1],viability index [2]
Cc1noc(C)c1S(=O)(=O)Nc1ccc2c(c1)CC(=O)N([C@@H](C)CO)C[C@@H](C)[C@@H](CN(C)Cc1ccc(Oc3ccccc3)cc1)O2,0.851 ± 0.12,
C[C@@H]1C/C=C/C[C@@H](c2cccc(Cl)c2)NC(=O)[C@@H](Cc2ccccc2)N(C)C(=O)c2ccccc2O1.C[C@@H]1C/C=C\C[C@@H](c2cccc(Cl)c2)NC(=O)[C@@H](Cc2ccccc2)N(C)C(=O)c2ccccc2O1,0.812 ± 0.044,
N#C[C@H]1[C@H](c2ccccc2C2=CCCCC2)[C@@H](CO)N1S(=O)(=O)c1ccccc1,0.757 ± 0.1,
COc1ccccc1NC(=O)N1C[C@@H](O)COC[C@H]2O[C@H](CC(=O)N3CCC(Cc4ccccc4)CC3)CC[C@@H]21,1 ± 0.15,
CO[C@@H]1CN(C)C(=O)c2ccc(NC(=O)C3CC3)cc2OC[C@@H](C)N(C(C)=O)C[C@@H]1C,1.02 ± 0.042,
CCS(=O)(=O)N1C[C@@]2(C1)CN(CC1CCOCC1)[C@H](CO)c1c2c2ccc(OC)cc2n1C,0.985 ± 0.037,
COCc1cn([C@@H]2C[C@@H]3O[C@@H](CO)CC[C@@H]3O[C@@H]2CCc2ccc(-c3ccc(OC)cc3)cc2)nn1,,0.811 ± 0.063
CC(C)NC(=O)Nc1ccc2c(c1)C(=O)N(C)[C@H]1CC[C@H](CC(=O)NCc3ccc(F)cc3)O[C@H]1CO2,0.919 ± 0.034,
COc1ccc(S(=O)(=O)Nc2ccc3c(c2)CC(=O)N([C@H](C)CO)C[C@@H](C)[C@H](CN(C)Cc2ccc(C(=O)Nc4ccccc4N)cc2)O3)cc1,0.966 ± 0.1,
C[C@@H]1CN([C@H](C)CO)C(=O)c2ccccc2-c2ccccc2CO[C@@H]1CN(C)Cc1cccc(C(=O)O)c1,0.958 ± 0.11,
N#C[C@@H]1N[C@H](CO)[C@H]1c1ccc(-c2cccc(F)c2)cc1,1.18 ± 0.088,
Cc1ccc(S(=O)(=O)N2CC[C@@H]3[C@H]2c2cc(-c4cccc(C(=O)N(C)C)c4)ccc2N[C@@H]3CO)cc1,0.885 ± 0.055,
C[C@H]1CN([C@@H](C)CO)C(=O)c2cc(C#Cc3ccccc3)cnc2O[C@H]1CN(C)C(=O)c1ccccc1,0.572 ± 0.14,
COC(=O)C[C@H]1CC[C@@H]2[C@@H](COc3ccc(NC(=O)Nc4c(C)noc4C)cc3C(=O)N2C)O1,0.983 ± 0.14,
C/C=C/c1ccc([C@H]2[C@@H](CO)N(CC3CCCC3)[C@H]2CNS(C)(=O)=O)cc1,1.03 ± 0.099,
NCC[C@@H]1CC[C@H](NS(=O)(=O)c2ccc(Cl)cc2)[C@H](CO)O1,1.08 ± 0.093,
CC(=O)N1[C@H](CO)[C@@H](c2ccccc2)C12CN(S(=O)(=O)c1ccccc1)C2,1.11 ± 0.03,
O=C(C[C@@H]1CC[C@@H]2[C@H](COC[C@H](O)CN2C(=O)c2cc(Cl)cc(Cl)c2)O1)N1CCc2ccccc2C1,1.032 ± 0.0059,
Cc1cccc(S(=O)(=O)N2CC[C@@H]3[C@H]2c2cc(-c4ccccc4F)ccc2N[C@@H]3CO)c1,0.926 ± 0.08,
